PubChem BioAssay (NCI)
Compounds without any hit were thinned out: in the full panel of roughly 83,000, 20% have a hit.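 Treatment: one concentration, 48 hours, 96-well format. Scoring: percent growth, with anything below 10 considered active.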 Values without a mark were called inactive. Calls of active or inactive are those of the source.

What was measured:
Test in all cases: NCI-60 one-dose screen, 48 h (100 = growth as untreated, 0 = no growth, -100 = all killed)
Conditions in all cases: 10 µM unless noted
[1] = test system: T-47D breast
[2] = test system: BT-549 breast
[3] = test system: MDA-MB-435 melanoma
[4] = test system: SW-620 colon
[5] = test system: MCF7 breast
[6] = test system: HCT-116 colon
[7] = test system: HCC-2998 colon
[8] = test system: KM12 colon

SMILES	growth [1]	growth [2]	growth [3]	growth [4]	growth [5]	growth [6]	growth [7]	growth [8]
N=c1c2cc(-c3ccccc3)oc2ncn1/N=C/c1ccccc1	94%	92.1%	7.67% (active)	60.1%	50.4%	65%	99%	59%
O=C1Nc2cc(OC(F)(F)F)ccc2Oc2ccc(-c3ccnc(N4CC[C@H](O)C4)c3)cc21	62.3%	-18.7% (active)	-57.3% (active)	-19.3% (active)	0.967% (active)	-40.5% (active)	0.963% (active)	-12.9% (active)
COc1ccc(/C=N/Nc2nc(Nc3ccccc3)nc(Nc3ccc(S(N)(=O)=O)cc3)n2)cc1	63.1%	85.7%	76.6%	72.4%	41%	50.2%	87%	74.4%
CN(C)CCn1c2ccc(N)cc2c2nc3ccccc3nc21	36.4%	85.5%	38.4%	17.1%	9.61% (active)	11.3%	45.9%	38.5%
NC(=O)N1N=C(c2cc3ccccc3oc2=O)CC1c1cn(-c2ccccc2)nc1-c1ccc(Cl)cc1 (configuration not stated)	25.1%	68.7%	47.4%	35.5%	25.4%	26.7%	57%	34.5%
COC1=C(c2ccccc2)C(=O)C(OC)=C(c2ccccc2)C1=O	60.9%	104%	93.7%	98.8%	85.2%	96.3%	94.4%	98.6%
C=C1C(=O)O[C@@H]2C[C@@H](C)CCC(=O)[C@](C)(OC(C)=O)C[C@H](OC(=O)/C(C)=C\C)[C@@H]12	39%	80.3%	65.9%	45.7%	35.1%	25.3%		91.6%
C#CCOc1ccccc1C(Nc1ccccc1)c1nnnn1C1CCCCC1 (configuration not stated)	93%	109%	101%	104%	94.3%	84.3%	106%	94.6%
CC(C)N=C(N/C(N)=N/c1nc2ccccc2s1)NC(C)C	58.4%	70%	35.9%	33.3%	43.2%	17.7%	76.9%	65.9%
C=C1C(=O)O[C@@H]2/C=C(/C)C3=CC(=O)[C@@](C)(C[C@H](OC(=O)/C(C)=C\C)[C@@H]12)O3	-17.4% (active)	27.9%	-59% (active)	-28.7% (active)	13.2%	-53.3% (active)		28.2%
CC[C@@](C)(NC(=O)C(C)(C)NC(=O)[C@@H](NC(=O)[C@@H]1CCCN1C(=O)C(C)(C)NC(=O)[C@H](CC(C)C)NC(=O)CNC(=O)C(C)(C)NC(=O)[C@@H](NC(=O)C(C)(C)NC(=O)[C@H](CCC(N)=O)NC(=O)[C@H](C)NC(=O)C(C)(C)NC(=O)[C@H](C)NC(=O)C(C)(C)NC(=O)[C@@H]1CCCN1C(=O)C(C)(C)NC(C)=O)C(C)C)C(C)C)C(=O)N[C@@H](CCC(N)=O)C(=O)N[C@@H](CCC(N)=O)C(=O)N[C@H](CO)Cc1ccccc1	0.666% [4.25 µM] (active)	-50.2% [4.25 µM] (active)	4.98% [4.25 µM] (active)	54.9% [4.25 µM]	9.62% [4.25 µM] (active)	27.8% [4.25 µM]	29.3% [4.25 µM]	29.5% [4.25 µM]
CCOC(=O)c1nn(-c2ccc(C)cc2)c(=O)c2c(N)c(C#N)c(-c3ccc(OC)cc3)cc12	102%	130%	106%	94.4%	95.5%	99.4%	110%	95.5%
CC1OC(O[C@@H]2[C@H](O)C(CO)OC(O[C@H]3COC(O[C@H]4CC[C@]5(C)[C@H]6CC[C@]78OC[C@@]9(CCC(C)(C)C[C@H]97)[C@H](O)C[C@@]8(C)[C@]6(C)CC[C@H]5C4(C)C)[C@@H](OC4OC(CO)[C@@H](O)[C@@H](O)[C@@H]4O)[C@@H]3O)[C@H]2OC2OC[C@@H](O)[C@@H](O)[C@@H]2O)[C@@H](O)[C@@H](O)[C@H]1O (some centres not stated)	-54.6% (active)	-69.2% (active)	-82.8% (active)	-75.9% (active)	-55.9% (active)	-80.1% (active)		-51.9% (active)
COc1cc2cc(Oc3ccc(NC(=O)Nc4cc(C(F)(F)F)cc(C(F)(F)F)c4)cc3)c(C)nc2cc1OCCN(C)C	106%	114%	106%	106%	93%	110%	103%	104%
CCN(CC)c1ccc2cc(C(=O)NCCOCCOCCOCCn3cc(CCC(=O)Nc4ccc(C(=O)c5ccc(NC(=O)OC(C)(C)C)cc5)cc4)nn3)c(=O)oc2c1	-8.51% (active)	26.4%	62.4%	82.1%	44.1%	36.3%	96.8%	36.6%
